Data: PubChem BioAssay AID1209 (Sanford-Burnham Center for Chemical Genomics, 2008)
Out of some 190,000 compounds screened, about 810 (0.43%) were called active. Shown is part of a subset that was picked to be rich in actives. A number with no mark means an inactive call. Rule as the data show it: active = inhibition above about 50%; inactive = the rest.

Molecular target: Mannose-6-phosphate isomerase (Homo sapiens) (UniProt P34949)
Assay: MPI enzyme activity inhibition – biochemical, fluorescence intensity, coupled assay, primary screen (AID 1209);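 also: plate controls were DMSO vehicle for no effect and wells lacking substrate for full effect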
Conditions: purified PMI enzyme, at 20 µM, hits give high values

Mannose-6-phosphate isomerase (Homo sapiens), sequence (P34949 whole entry, looked up): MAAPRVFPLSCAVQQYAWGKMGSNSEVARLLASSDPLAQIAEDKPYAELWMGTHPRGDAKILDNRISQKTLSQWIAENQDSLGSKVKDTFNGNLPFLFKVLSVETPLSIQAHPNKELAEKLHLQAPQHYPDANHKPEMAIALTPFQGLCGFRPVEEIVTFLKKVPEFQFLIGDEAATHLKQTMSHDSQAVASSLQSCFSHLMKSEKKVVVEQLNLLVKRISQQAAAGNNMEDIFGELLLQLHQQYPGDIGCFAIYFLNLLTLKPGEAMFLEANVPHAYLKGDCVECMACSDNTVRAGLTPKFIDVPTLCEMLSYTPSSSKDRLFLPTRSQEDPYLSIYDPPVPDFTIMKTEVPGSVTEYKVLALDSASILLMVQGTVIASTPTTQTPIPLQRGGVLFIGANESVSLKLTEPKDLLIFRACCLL

Row | Structure (SMILES) | inhibition
1 | CCN(CC)c1ccc(/C=N/N=C(c2ccccc2)c2ccccc2)c(O)c1 | 0.4%
2 | COCCN=c1scc(-c2ccccc2)n1/N=C/c1c[nH]c2ccccc12 | 25.3%
3 | O=C(/N=C1\NC(=O)C(F)(C(F)(F)F)S1)NC1CCCCC1 (centres undefined) | 74.7% (active)
4 | O=C(O)/C=C/C(=O)Nc1ccc(SC(F)(F)F)cc1 | -22.4%
5 | COc1ccccc1CNc1ccc(C(=O)O)cc1 | 1.8%
6 | O=c1cc(-c2ccc(O)cc2)oc2c([C@@H]3O[C@H](CO)[C@@H](O)[C@H](O)[C@H]3O)c(O)c([C@@H]3O[C@H](CO)[C@@H](O)[C@H](O)[C@H]3O)c(O)c12 | -0.7%
7 | Cc1sc2c3ccsc3ccc2[n+]1C | -2.6%
8 | COc1ccc(-c2nc(SC)n(C)c(=O)c2C#N)cc1OC | 13.4%
9 | COc1ccccc1NS(=O)(=O)c1cc(NC(=O)C2CCCC2)ccc1N1CCOCC1 | 55.7% (active)
10 | CCCC(c1c(C)n(C)n(-c2ccccc2)c1=O)c1c(C)n(C)n(-c2ccccc2)c1=O | 3.4%
11 | CCN(CC)c1ccc(C2C(C(=O)OCCOC(C)C)=C(C)NC3=C2C(=O)CCC3)cc1 (centres undefined) | 6.2%
12 | Cc1cc([N+](=O)[O-])nn1CCCC(=O)Nc1sc2c(c1C(N)=O)CCCC2 | 53% (active)
13 | O=C(c1ccccc1)c1c(O)nc(-c2ccccc2)n(-c2ccccc2)c1=O | 108% (active)
14 | O=C(Nc1cccc(C(=O)N2CCOCC2)c1)NC1CCCCC1 | 8.1%
15 | CCS(=O)(=O)CCSc1nc2c(cc1C#N)CCCC2 | 5.3%
16 | O=C(NCc1ccccc1)C(c1cccs1)N(C(=O)c1csnn1)C1CC1 (centres undefined) | 4.8%
17 | O=C(O)C1CCCCC1C(=O)NCc1ccc(F)cc1 (centres undefined) | 13.1%
18 | COc1ccc(S(=O)(=O)N2CCC(C(=O)NCc3ccccn3)CC2)cc1Cl | 16.7%
19 | CC1(C)N=C(SCC(=O)Nc2ccc(Cl)cc2Cl)C(c2ccccc2)=N1 | 8.5%
20 | CCOC(=O)c1c(-c2ccncc2)csc1N | 23.6%
21 | OCC(CO)(CO)N=Cc1c(O)ccc2ccccc12 | 37.3%
22 | Cc1ccc(-n2c(O)c(C=NC3CCS(=O)(=O)C3)c3ccccc3c2=O)cc1 (centres undefined) | 5.7%
23 | C[n+]1ccc(/C=C/c2ccccc2O)c2ccccc21 | 12.3%
24 | COC(=O)C(C(=O)OC)c1ccc(-n2cccc2)cc1 | 11%
25 | CCCCCC(=O)Nc1ccc2ccccc2c1 | 16.7%

Row | Structure (SMILES) | inhibition
26 | COCCn1c(=NC(=O)C2COc3ccccc3O2)sc2cc(S(N)(=O)=O)ccc21 (centres undefined) | 12.8%
27 | O=[N+]([O-])c1cc(-c2cnc3ccccc3n2)ccc1Oc1ccc(Cl)cc1 | 5.9%
28 | Cc1ccc(OCc2nnc(NC(=O)c3ccco3)s2)cc1 | -5.1%
29 | C/C(CC1CC(C)OC1=O)=N\NC(N)=S (centres undefined) | 17.6%
30 | COc1ccc2c(c1)-c1nc(/N=C/c3ccc(O)cc3)sc1CC2 | 80.2% (active)
31 | CCNc1nc(OC)nc(SCC(=O)Nc2ccccc2)n1 | 7.3%
32 | O=C(Nc1ccc2c(c1)OCCO2)c1ccc2ccccc2n1 | -3.6%
33 | O=C(CN1C(=O)c2cccc3cccc(c23)C1=O)N1CCOCC1 | 24.7%
34 | Cc1nn(Cc2ccc(F)cc2)c(C)c1NC(=O)c1cc2ncc(Br)cn2n1 | 6.4%
35 | CC(C)CC(C(=O)NC1CCCCC1)N(Cc1cccs1)C(=O)c1snc(C(N)=O)c1N (centres undefined) | 101% (active)
36 | COc1cc(NC(c2ccccc2)c2ccccc2)cc(OC)c1OC | 62.4% (active)
37 | CSc1ccc(-c2nc(O)c3cnccn23)cc1 | -16.4%
38 | COc1ccc2ccccc2c1C1CC(=O)N2CN(C3CCCCC3)CSC2=C1C#N (centres undefined) | 25.9%
39 | COCCN=c1scc(-c2cccs2)n1/N=C/c1ccc(O)c(O)c1O | 68.4% (active)
40 | O=C(O)CS(=O)(=O)CC(=O)NCc1cccc(C(F)(F)F)c1 | -2.8%
41 | Cc1cc2n(n1)SC(Nc1cc(Cl)ccc1Cl)N2 (centres undefined) | 19.6%
42 | COc1ccc2c(c1)-c1nc(/N=C/c3cccc(OC)c3O)sc1CC2 | 65.8% (active)
43 | CCSc1nnc(N)s1 | -0.6%
44 | O=C(/C=C/c1ccccc1)Nc1cccc(C(=O)O)c1 | 8.9%
45 | CCOC(=O)N1CCN(C(c2cccnc2)c2ccc3cccnc3c2O)CC1 (centres undefined) | 60.4% (active)
46 | CCN(CCNC(=O)C1CCN(S(=O)(=O)c2cccc3cccnc23)CC1)c1ccccc1 | 8.4%
47 | O=C(Nc1cccc(S(=O)(=O)Nc2ccc(Cl)cc2)c1)c1ccc(Cl)nc1 | 15.9%
48 | CCOC(=O)C1=C(C)N[C@@]2(O)c3ccccc3C(=O)[C@@]12O | 21%
49 | CCc1ccccc1NC1c2ccccc2C(=O)N1c1cc(C)ccn1 (centres undefined) | -2.8%
50 | O=C(c1cc(Cl)ccc1[N+](=O)[O-])N1CCc2ccccc2C1 | 7.8%

Row | Structure (SMILES) | inhibition
51 | CCN1C(=O)C2(C(C#N)=C(N)Oc3cc(C)oc(=O)c32)c2ccccc21 (centres undefined) | 5.6%
52 | O=c1c2ccccc2c2ccccc2c(=O)n1-c1ccccc1 | 3.9%
53 | Cc1ccc(NC(=O)N(CCCN2CCOCC2)Cc2cccnc2)cc1C | -1.1%
54 | COc1ccc(C(=O)OCC(=O)NCCCc2ccccc2)cc1[N+](=O)[O-] | 9.8%
55 | CCOC(=O)c1cnc(/N=C/N(C)C)s1 | 2.3%
56 | CCn1c(SCC(=O)N/N=C/c2ccc(C)o2)nnc1-c1ccc(C)cc1 | 0.6%
57 | COc1cc(/C=N/Nc2ccc(C(F)(F)F)cn2)ccc1O | 7.1%
58 | c1ccc(Cc2nn3c(COc4ccccc4)nnc3s2)cc1 | 53.1% (active)
59 | CCCn1nnnc1NC(=O)c1cc(Br)ccc1OC | 0.2%
60 | O=C(CSc1ccc(-c2ccccn2)nn1)c1ccc([N+](=O)[O-])cc1 | 3.7%
61 | Cc1ccc(NS(=O)(=O)c2cc(C(=O)O)ccc2Cl)c(C)c1 | -31.1%
62 | NS(=O)(=O)c1ccc(CCNC(=O)CSc2ccc3ccccc3c2)cc1 | -13.1%
63 | Cc1ccc(NC(=O)CSc2nnc(C)c(=O)n2N)cc1 | -5.9%
64 | COc1ccc2nc(N=Nc3ccc(N(C)C)cc3)sc2c1 | -5.8%
65 | Cc1ccc(NC2=CC(=O)CC(c3ccccc3)C2)cc1 (centres undefined) | 7.6%
66 | COc1cc(C(=O)N/N=C(\C)c2ccc3c(c2)OCO3)cc(OC)c1OC | 2.6%
67 | COc1ccc2c(c1)CCc1sc(NC(=O)c3ccc(C)cc3)nc1-2 | 19.4%
68 | CCN1C(=O)/C(=C2\SC(=S)N(c3c(C)n(C)n(-c4ccccc4)c3=O)C2=O)c2ccccc21 | 14.5%
69 | COc1ccc(Cc2noc(-c3ccc(OC)c(OC)c3)n2)cc1OC | 1.8%
70 | CC(OC(=O)c1ccc2ncsc2c1)C(=O)NCc1ccccc1 (centres undefined) | 15.5%
71 | CCC(=O)NC(=S)Nc1ccc(NC(=O)COc2ccc(Cl)c(C)c2)cc1 | 62.3% (active)
72 | CC1CCCC/C1=N\NC(=S)Nc1ccccc1 (centres undefined) | -33.2%
73 | CCCC(=O)c1cc2c(cc1NC(=O)c1cccs1)OCCO2 | 6.8%
74 | Cc1ncc(C[n+]2csc(CCOC(=O)CC34CC5CC(CC(C5)C3)C4)c2C)c(N)n1 | -0.1%
75 | FC(F)(F)c1cccc(OCCOCCn2cncn2)c1 | 3.9%

Row | Structure (SMILES) | inhibition
76 | COCCN(CCOC)S(=O)(=O)c1ccc(C(=O)Nc2nnc(COC)o2)cc1 | -8.8%
77 | Oc1c(C(c2ccccc2)N2CCCCC2)sc2ncnn12 (centres undefined) | -8.5%
78 | N#Cc1cnn2ccc(-c3ccc4c(c3)CCC4)nc12 | 0.4%
79 | CCCCCCn1c(=O)[nH]c2nc3cc(N)c(C)cc3nc2c1=O | 35.2%
80 | COc1ccc(C(=O)Nc2c(Cl)cc(Cl)cc2C(=O)NCCN2CCOCC2)cc1 | 2.6%
81 | COC(=O)C1CCN(C(=O)c2ccc(SC)cc2OC)CC1 | 6.4%
82 | C=CCOc1c(Cl)cc(CNc2ccc(C)c(Cl)c2)cc1OC | 13.1%
83 | O=C(O)CC1S/C(=N/N=C/c2ccc(-c3ccccc3[N+](=O)[O-])o2)NC1=O (centres undefined) | 68.4% (active)
84 | COc1ccc(-n2c(CN3CCC(C)CC3)nc3ccc([N+](=O)[O-])cc3c2=O)c(OC)c1 | 2.1%
85 | O=C(N/N=C/c1ccc(N2CCOCC2)o1)c1cccc(C(F)(F)F)c1 | -5.7%
86 | O=S(=O)(NCCN1CCOCC1)c1cccs1 | 68.9% (active)
87 | CCOC(=O)C1CCN(Cc2ccc(O)c3ncccc23)CC1 | 67% (active)
88 | O=C(c1ccco1)N1CCN(c2nc(-c3ccc(F)cc3)cs2)CC1 | 5.4%
89 | Cc1ccccc1N(CC(=O)Nc1ccccc1C(=O)NCc1ccco1)S(=O)(=O)c1ccccc1 | -11.7%
90 | Cc1c(N=c2scc(-c3ccccc3)n2C)c(=O)n(-c2ccccc2)n1C | -16.2%
91 | Nc1ccc(-n2cnc3cc([N+](=O)[O-])ccc32)cc1 | 53.9% (active)
92 | CC(C)(C)N(CC#CCC(O)(c1ccccc1)C1CCCC1)CCO (centres undefined) | 30.4%
93 | COC(=O)c1c(NC(=O)c2ccco2)sc(C)c1C | 5%
94 | CC1(C)CNc2cc([N+](=O)[O-])ccc2S1 | 1.5%
95 | O=C(CSCc1ccc(Cl)cc1)Nc1ccc(S(=O)(=O)N2CCOCC2)cc1 | 11.5%
96 | CCOc1cc(-c2nc(C)c(C(C)=O)n2O)ccc1OCC(=O)Nc1ccc(F)cc1 | -3.7%
97 | CCC(=O)Nc1ccc2ccccc2c1 | 12%
98 | CC1(C)C(=O)OC(c2cccn2-c2ccc([N+](=O)[O-])cc2)C2(CCCCC2)C1=O (centres undefined) | 6.1%
99 | Cc1cc2nc3c(=O)n(C4CCCCC4)c(=O)[nH]c3nc2cc1N | 51.7% (active)
